Results on 99 compounds are retold here after PubChem BioAssay AID1345082 (National Center for Advancing Translational Sciences (NCATS), 2018).

The campaign covered roughly 94,000 compounds. About 4,000 (4.3%) were called active. Entries that show only a call come without a potency. About 29% were inconclusive and are not listed. The call rests on the fitted dose curve; in most records, active means well fitted inhibition curve with a large enough effect; inconclusive means small, poorly fitted or top-dose-only effect; inactive means no such curve, though single readings can be large or run the other way. Many of the other results were omitted from the sample, so actives are more common in it than they were.
Potency means the concentration at half of the fitted maximal effect.

The test in a line: Cytotoxic Profiling in NIH 3T3 Cell Line of Diverse Libraries Using Quantitative High-Throughput Screening. Further: nearly all actives have a fitted effect of over 55% in size. Particulars: NIH 3T3 viability, CellTiter-Glo ATP luminescence, 48-72 h; series mostly up to 96.7 µM. Summed up:
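Cytotoxicity is measured as loss of cellular ATP: NIH 3T3 cells (400/well) are exposed to compound for 48 or 72 hr at 37 °C, then CellTiter-Glo luminescence is imaged after 10 min at room temperature.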
On the technique in general: ATP-based viability assays read luminescence as a measure of living cells.
On to `CCn1ncnc1CN1CCC2(CC1)CC(C(=O)O)N(C(C)=O)C2` (centres undefined), for which the Potency result was “inactive”.

As to `Cc1cc(Cl)ccc1-c1ccc(CN)cc1`, the Potency is 31.6 µM (active).

As to `CCC(CC)C(=O)N[C@H]1C[C@@H](Cc2cc(COc3ccccc3)on2)C1(C)C`, the Potency was 70.8 µM (active).

For the compound `CCc1cc(N2CCN(CC3(O)CCCNC3)CC2)ncn1` (centres undefined), the Potency result is “inactive”.

For the compound `Cc1nc(-c2cn(C3CCCN(C(=O)c4sccc4C)C3)nn2)no1` (centres undefined), the Potency result is “inactive”.

Regarding `CN1CCC(N2CCC[C@H]2c2nc(-c3ccc(OC4CCCCC4)nc3)no2)CC1`, the Potency is 28.2 µM (active).

Turning to `COc1cc(C)c(CN2CCN3C(=O)CNC(=O)C3C2)cc1C(C)C` (centres undefined), the Potency result is “inactive”.

In the case of `Cc1ccc(F)cc1S(=O)(=O)N1CCC(OC2CCN(Cc3ccccc3)CC2)CC1`, the Potency is 35.5 µM (active).

For the compound `COc1ccc2nc3n(c2c1)[C@@H](CNC1CCCCC1)COC3`, the Potency was 39.8 µM (active).

For the compound `O=C(CCc1conc1-c1ccccc1F)NCc1cccc(Cl)c1`, the Potency result was “inactive”.

In the case of `CCOc1ccccc1C1NC(=O)N(CC(=O)Nc2ccc(C)c(C)c2)C2=C1C(=O)OC2` (centres undefined), the Potency result was “inactive”.

As for `COc1ccc2nc(C[C@@H]3C[C@@H](C(C)C)[C@H](CNC(=O)CC(C)(C)CC(=O)O)C=C3C)[nH]c2c1`, the Potency entry was “inactive”.

Consider `COc1ccc(F)cc1S(=O)(=O)N1[C@@H]2CC[C@H]1CC(NC(=O)c1ccc(F)cc1)C2` (some centres undefined), for which the Potency entry was “inactive”.

With `COc1cccc(CC(=O)N2CCC(N3C(=O)CCC3C(=O)NCc3ccccc3)CC2)c1` (centres undefined), the Potency entry is “inactive”.

Turning to `CNC(=O)N1CCC(N2CC(OCC3CC3)C23CCCCC3)CC1` (centres undefined), the Potency result is “inactive”.

With `COc1cccc(-c2cc(C(=O)Nc3cccc(F)c3)c3cnn(C)c3n2)c1`, the Potency entry is “inactive”.

For `COc1cc(-c2noc(-c3nc(-c4ccc5c(c4)OCO5)no3)n2)cc(OC)c1OC`, the Potency entry is “inactive”.

With `CN(CC#N)C(=O)[C@H]1CN(Cc2ccccc2)C[C@H]1C(=O)O`, the Potency result was “inactive”.

As to `CNC(=O)c1cccc(-c2cnc3[nH]cc(CC(=O)NCc4cccc(F)c4)c3c2)c1`, the Potency was 89.1 µM (active).

Regarding `O=C1CCCCC(CNC(=O)c2cc(F)ccc2F)N1` (centres undefined), the Potency result was “inactive”.

As to `CC(C)CCNC(=O)c1cnc2c(c1)N(Cc1ccccc1)CCC2`, the Potency is 79.4 µM (active).

As to `CC(=O)/C=C/C1=CC(C)(C)COc2ccc(O)cc21`, the Potency is 25.1 µM (active).

Consider `Cc1ccc(CNC(=O)[C@@H]2COCC(=O)N2Cc2ccc(F)cc2)cc1`, for which the Potency entry was “inactive”.

With `COc1cc(NC(=O)Cn2nc3n(c2=O)CCCCC3)cc(OC)c1OC`, the Potency result is “inactive”.

Regarding `Cc1ccc(-n2nc3n(c2=O)CCN(C(=O)C(C)(C)C)C3)cc1`, the Potency is 50.1 µM (active).

Regarding `COc1ccc(C(=O)N2CCCC(C(=O)N3CCCC(c4nc5ccncc5[nH]4)C3)C2)cc1` (centres undefined), the Potency entry is “inactive”.

`COc1ccc(-c2cccc(C(=O)N3CCN(C(=O)c4ccc(Cl)nc4)CC3)c2)nn1`: the Potency result was “inactive”.

For the compound `O=c1[nH]c(C2CCCN([S+](=O)([O-])c3cccc(C(F)(F)F)c3)C2)nn1-c1ccc(F)cc1` (centres undefined), the Potency result is “inactive”.

As to `CC(C)CNC(=O)c1nnn2c1COC(c1ccc(Br)cc1)C2` (centres undefined), the Potency result is “inactive”.

For the compound `CC(=O)N1C[C@@H]2CCCN3CCC[C@@H]([C@H]23)[C@H]1CCCC(=O)NCc1cc(F)cc(F)c1`, the Potency result was “inactive”.

For the compound `CC(C)CN1C(=O)c2cccn2CC1C(=O)NCC1CCN(Cc2cccc(F)c2)CC1` (centres undefined), the Potency entry was “inactive”.

For `CC(C)(C)c1ccc(C(=O)N2C[C@@H](CO)[C@H](c3ccccn3)C2)cc1`, the Potency entry was “inactive”.

Take `CNC(=O)[C@H]1C[C@H](Oc2cccnc2)CN1C(=O)c1ccccc1`: the Potency result is “inactive”.

Take `O=C(NCc1nc(-c2ncccn2)no1)[C@H]1CNC[C@@H](C(=O)N2CCCC2)C1`: the Potency result was “inactive”.

As to `CC1=C[C@@H](CN2CCN(CCO)CC2)[C@H](C(C)C)C[C@H]1Cc1nnc(-c2ccc(C)cc2)o1`, the Potency was 39.8 µM (active).

For `CC(C)NC(=O)C1CCC(=O)N1C1CCN(C(=O)C2CCCCC2)CC1` (centres undefined), the Potency entry is “inactive”.

For the compound `COc1ccc2nc3n(c2c1)[C@@H](CNC(=O)c1cnccn1)COC3`, the Potency result is “inactive”.

As for `O=C(C1CCCC1)N1CCCCC1c1nc(C2CC2)n[nH]1` (centres undefined), the Potency entry was “inactive”.

In the case of `O=C(CSc1ccncc1)N1CCCC(O)(CN2CCCC2)C1` (centres undefined), the Potency entry is “inactive”.

With `CCCc1nnc(C[C@@H]2C[C@@H](C(C)C)[C@H](CN3CCC[C@H]3CO)C=C2C)o1`, the Potency was 50.1 µM (active).

For the compound `Cc1nn(-c2ccccc2)c2c1C(C(C)C)N(C1CCN(C(=O)c3ccc(Cl)nc3)CC1)C2=O` (centres undefined), the Potency entry was “inactive”.

In the case of `O=C(c1cccc(F)c1)N1CCCC(CN2CCOCC2)CC1` (centres undefined), the Potency result is “inactive”.

On to `Cn1ncc2c(C(=O)NCc3ccc(F)cc3)cc(-c3cccc(C(F)(F)F)c3)nc21`, for which the Potency entry was “inactive”.

`CN1CCC(NC[C@H]2O[C@@H]3C[C@@H](CC(=O)NCc4cnn(C)c4)O[C@@H]3[C@@H]2O)CC1`: the Potency entry was “inactive”.

Take `O=C1CCN(C(=O)Cc2c[nH]c3ccccc23)CCCCCCN1`: the Potency entry was “inactive”.

On to `COC[C@@H]1[C@@H](NC(=O)Cc2nn(C)c(=O)c3ccccc23)[C@@H]2CCO[C@H]12`, for which the Potency entry was “inactive”.

Take `O=C(NCCc1noc(-c2ccccc2)n1)C1CC1`: the Potency entry was “inactive”.

In the case of `Cc1ccc(C(=O)NC2CCN(c3ccc4nnc(C)n4n3)C2)cc1` (centres undefined), the Potency result was “inactive”.

In the case of `COCC(=O)N[C@@H]1CN(Cc2ccc(F)c(OC)c2)C[C@H]1CO`, the Potency result is “inactive”.

Take `COC[C@H]1NC(=O)CC[C@H]1C(=O)NCc1cccc(C(F)(F)F)c1`: the Potency result is “inactive”.

In the case of `COc1ccc(CN2CCc3oc(C)c(C(=O)NCCN4CCCC4)c3C2)cc1`, the Potency entry is “inactive”.

As for `Cc1nn(-c2ccc(C(C)C)cc2)c(C)c1[C@@H]1C=C[C@@H](NC(=S)NCC(C)C)C1`, the Potency was 22.4 µM (active).

Consider `CC(=O)N1CCC(NC[C@@H]2C=C(C)[C@H](Cc3nc4ccccc4n3C)C[C@H]2C(C)C)CC1`, for which the Potency result is “inactive”.

Turning to `CC1(CNc2ccccc2)COc2ccc(C(=O)NCc3cccc(F)c3)cc2N1` (centres undefined), the Potency was 39.8 µM (active).

With `COc1cccc([S+](=O)([O-])N2CCC3(CC2)C(=O)NN=C3c2ccncc2)c1`, the Potency entry was “inactive”.

For `O=C([C@@H]1C[C@H](Oc2ccccc2)CN1S(=O)(=O)c1cccnc1)N1CCCC1`, the Potency entry was “inactive”.

For `CC(=O)Nc1ccc(C2(C(=O)NCCCN3CCOCC3)CCCCC2)cc1`, the Potency entry was “inactive”.

As to `CN1CCN([C@H]2CCN(C(=O)Cc3cccc(O)c3)C[C@H]2CCCO)CC1`, the Potency entry was “inactive”.

As to `O=C(c1ccc2cc[nH]c2c1)N1CCCN(c2cc(-c3ccc(Cl)cc3)[nH]n2)CC1`, the Potency was 39.8 µM (active).

For the compound `O=C(NC1CCCN(Cc2ccc(-c3cncnc3)cc2)C1)C1CCCC1` (centres undefined), the Potency entry is “inactive”.

Regarding `O=C(Nc1ccccc1)O[C@@H]1CO[C@H]2[C@@H]1OC[C@@H]2NS(=O)(=O)c1cccc2cccnc12`, the Potency entry is “inactive”.

Regarding `COc1ccc(-c2cccc(C(=O)NCc3cccc(Cl)c3)c2)nn1`, the Potency was 35.5 µM (active).

In the case of `Cc1ccc(-c2noc([C@@H]3Cc4nc[nH]c4CN3Cc3cccc(C#N)c3)n2)cc1`, the Potency is 100 µM (active).

With `O=C(c1cccnc1)N1CCN(c2cc(-c3ccccc3)[nH]n2)CC1`, the Potency entry was “inactive”.

As for `Cc1ncc(C(=O)N2C[C@@H](C(=O)O)[C@H](c3ccc4c(c3)OCO4)C2)c(C)n1`, the Potency entry is “inactive”.

As to `CCn1nc(C)c(-c2cc(C(=O)N3CCCCCCNC(=O)[C@@H]4CCCC[C@@H]43)no2)c1C`, the Potency entry is “inactive”.

As for `COCc1cc(=O)n(CC(=O)NCc2ccc(C)cc2)c(N2CCOCC2)n1`, the Potency entry is “inactive”.

For the compound `O=C(NCc1ccccn1)c1ccc2oc(-c3cccnc3)nc2c1`, the Potency entry was “inactive”.

In the case of `Cn1nccc1C(=O)NC1CCCN(c2cc(-c3ccc(F)cc3)[nH]n2)C1` (centres undefined), the Potency entry was “inactive”.

On to `COc1ccccc1C(=O)N1CCC2(CC1)C(=NC1CCCCC1)NC(=O)N2c1cccnc1`, for which the Potency result was “inactive”.

For `O=c1[nH]c(C2CCCN(Cc3ccccn3)C2)nn1-c1ccc(Cl)cc1` (centres undefined), the Potency was 3.16 µM (active).

In the case of `c1ccc(-c2noc(-c3ccccc3OC3CCNC3)n2)cc1` (centres undefined), the Potency is 12.6 µM (active).

As to `CC[C@H]1CN(S(C)(=O)=O)CC[C@H]1CC(=O)NCc1ccco1`, the Potency result was “inactive”.

On to `Cc1ccc(C)c(S(=O)(=O)c2nnn3c2nc(NCc2ccc(F)cc2)c2ccccc23)c1`, for which the Potency was 28.2 µM (active).

With `COCCN1C(=O)c2cccn2CC1CNC(=O)c1cc2ccccc2[nH]1` (centres undefined), the Potency entry is “inactive”.

As for `CC(CO)Nc1ncnc2c1CN(C1CCCNCC1)C(=O)CN2C` (centres undefined), the Potency result was “inactive”.

Take `Cc1ccncc1C(=O)N1CCC2(CC1)CC(c1ccccc1)C(=O)N2C` (centres undefined): the Potency entry is “inactive”.

Turning to `COc1ccc(-c2cc(N3CCC(NC(=O)c4ccoc4)CC3)n[nH]2)cc1`, the Potency entry is “inactive”.

In the case of `O=C(NCCc1ccccc1)c1ccc2c(c1)OCCN(CCC(F)(F)F)C2`, the Potency entry was “inactive”.

On to `CN(c1ccccc1)c1cc(=O)c2ccnc(Nc3cccc([S+](C)(=O)[O-])c3)c2o1`, for which the Potency is 8.91 µM (active).

As for `COc1ccc(S(=O)(=O)NCCc2noc(-c3ccncc3)n2)cc1`, the Potency result is “inactive”.

Take `COCC1CN(C(C)=O)CC12CCN(Cc1cccc(C#N)c1)CC2` (centres undefined): the Potency entry was “inactive”.

In the case of `CN1C(=O)c2cccn2CC1C(=O)NC1CCN(Cc2ccccc2)CC1` (centres undefined), the Potency result is “inactive”.

Turning to `Cc1noc(CC2CCOC3(CCN(C(=O)c4ccc(C#N)cc4)CC3)C2)n1` (centres undefined), the Potency result is “inactive”.

For the compound `CC(C)c1nc2c(c(-c3ccc(Cl)cc3)n1)CN(C(=O)c1ccccc1)CC2`, the Potency entry is “inactive”.

Consider `Cc1cccc(C(=O)N[C@@H]2CN(c3ncccn3)C[C@H]2CO)n1`, for which the Potency result was “inactive”.

As for `Cc1noc(C)c1[S+](=O)([O-])N1CC(Oc2ccc(F)c(F)c2)C1`, the Potency entry was “inactive”.

`CN(Cc1cccc(C(F)(F)F)c1)Cc1cccc(C(F)(F)F)c1`: the Potency entry is “inactive”.

`O=C(CC1CC1)N1C[C@H]2OC(=O)N(CCc3cccc(Cl)c3)[C@H]2C1`: the Potency entry is “inactive”.

Regarding `COc1ccc(O[C@H]2COCCN(Cc3nccn3C)C2)cc1`, the Potency entry is “inactive”.

For `Cn1ncc2c(C(=O)NCc3cccnc3)cc(C(C)(C)C)nc21`, the Potency is 44.7 µM (active).

With `COc1ccc(C(=O)NCc2nnc3ccc(-c4ccc(C)cc4)nn23)cc1F`, the Potency entry was “inactive”.

For `Cc1cccc(C)c1-c1nc(C(=O)N2CCN(c3ncccn3)CC2)n2ccccc12`, the Potency is 39.8 µM (active).

For `COc1cccc(F)c1C(=O)N1C[C@H](N)C[C@H]1C(=O)NC(C)C`, the Potency entry was “inactive”.

With `COc1ccc(CNC(=O)c2c(C)sc3ccn(CC(C)C)c(=O)c23)cc1OC`, the Potency result was “inactive”.

As to `CC(C)OCCCNC(=O)C1Cn2cccc2C(=O)N1C` (centres undefined), the Potency result is “inactive”.

Consider `CCC(C)NC(=O)Cc1csc2nc(C)c(-c3cc(C)n(-c4ccc(C(C)C)cc4)n3)c(=O)n12` (centres undefined), for which the Potency entry was “inactive”.

As for `CCC(CC)NC(=O)C1Cn2cccc2C(=O)N1Cc1cccnc1` (centres undefined), the Potency result is “inactive”.

As to `CN(C(=O)c1ccccc1)C1CCc2ccccc21` (centres undefined), the Potency entry is “inactive”.
